# This is a sample that favours compounds with a hit; in the whole collection about 6.5% have one here.
# PMK inhibit: S. pneumoniae PMK inhibitors, primary screen, biochemical, mevalonate pathway, pilot trial included; purified PMK, PK/LDH-coupled NADH absorbance 340 nm; AID 539, 2006; actives 0.49% (n = 65,000); inhibition, % at 10 µM; phosphomevalonate kinase (Streptococcus pneumoniae D39);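 active = top-ranked compounds by inhibition in the single 10 µM screen, taking a fixed number of the strongest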;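 note: 0% = full reaction with DMSO carrier and 100% = background rate without enzyme reaction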
# DPM-DC inhibit: S. pneumoniae DPM-DC inhibitors, primary screen, biochemical, PK/LDH-coupled NADH fluorescence; diphosphomevalonate decarboxylase (Streptococcus pneumoniae D39); purified DPM-DC; calls only at 10 µM; actives 0.49% (n = 65,000); AID 556, 2006;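 active = the 320 compounds with the highest percent inhibition in the single-dose primary screen, excluding strongly autofluorescent ones, cut at about 32% in these data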;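 note: kinetic rate of NADH fluorescence loss reporting ADP formed by the decarboxylase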
# Fluor 339 460: intrinsic fluorescence of library compounds, ex339/em460 – biochemical, MLSMR library, data from DPM-DC assay, artefact control, profiling panel; compound autofluorescence, ex339/em460 nm, NADH buffer; stronger effect = higher value; 1 = no-compound wells, NADH background; fluorescence fold increase at 10 µM; actives 5.5% (n = 65,000);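 active = at 10 µM, mean starting fluorescence two-fold or more over control wells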;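 note: signal is the first read of a kinetic run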
# NADH coupling: inhibitors of PK/LDH coupling enzymes, profiling panel, artefact control, biochemical, MLSMR library; coupled PK/LDH NADH assays, four targets; IC50, µM (titrated, usually from 10 µM), for inactives: top-dose inhibition; actives 0.02% (n = 65,000); AID 774, 2007;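 active = single-dose screening hits from any of four coupled enzyme assays that gave an IC50 when retested across doses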;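 note: the DPM-DC format reads NADH fluorescence rather than 340 nm absorbance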
# A340 absorber: compound light absorbance at 340 nm, profiling panel, artefact control, biochemical, MLSMR library, data from PS, PMK, MK assays. compound absorbance at 340 nm, fold over control. 65,000 tested, under 10 active. fold change at 10 µM;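 active = at 10 µM dose, initial 340 nm absorbance at least 2 fold that of control wells; inactive = change under 2 fold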;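 note: initial absorbance extrapolated from kinetic A340 decline of NADH oxidation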
# Spn MK inh: S. pneumoniae MK inhibitors, primary screen, biochemical, PK/LDH-coupled NADH absorbance; mevalonate kinase [Streptococcus pneumoniae D39]; purified MK, PK/LDH-coupled NADH absorbance 340 nm; actives 0.48% (n = 65,000); inhibition, % at 10 µM;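 active = ranked among the strongest by inhibition in the single 10 µM screen, a fixed top-ranked set picked for dose follow-up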
# * hit, by the source's call; i = inactive; nt = no result shown; + = active, no number; ! = not confirmed by another sample.
SMILES,PMK inhibit,DPM-DC inhibit,Fluor 339 460,NADH coupling,A340 absorber,Spn MK inh
C=CCn1c(=O)c2ccccc2n2c(SCc3nnc(-c4ccccc4Br)o3)nnc12,15,i,1.1,7%,0.98,4
CN1CCN(c2nc(-c3ccccc3)c3cc(Cl)ccc3n2)CC1,1,i,1.8,5%,0.97,14
O=C(O)c1ccccc1NCN1C(=O)C2CC=C(Cl)CC2C1=O (centres undefined),12,i,2.6*,9%,1,0
C1=Nc2c(Nc3ccccc3)ncnc2Oc2ccccc21,13,i,1,8%,1,11
COc1cccc(N2CCN(C3CC(=O)N(c4ccc(F)c(Cl)c4)C3=O)CC2)c1 (centres undefined),3,i,1.1,4%,1,6
c1ccc2c(c1)OCC(c1nnc3sc(-c4ccc5c(c4)OCO5)nn13)O2 (centres undefined),10,i,2.6*,6%,1,0
CCOC(=O)N1CCC(NC(=O)CN2C(=O)CCSc3ccccc32)CC1,4,i,1,2%,0.98,11
CCc1cc(=O)oc2cc(C)cc(OCc3nn[nH]n3)c12,11,nt,3.8*,8%,1,5
COc1ccc(S(=O)(=O)N2CCN(c3nc4ccccc4nc3-n3nc(C)cc3C)CC2)cc1,8,i,1.2,7%,1,12
COC(=O)C(O)(NC(=O)NC(C)=O)C(F)(F)F (centres undefined),5,i,1.2,2%,1,0
CNC(=O)c1nnn(Cc2ccccc2)c1NC(=O)C(F)(F)F,13,i,1.1,7%,1,0
CCCCOC(=O)c1cc(=O)[nH]c2ccccc12,10,i,2.1*!,8%,1.1,6
COC(=O)c1[nH]c2cccc(OC)c2c1NC(=O)CN1CC2(C)CC1CC(C)(C)C2 (centres undefined),4,i,2*,6%,1,1
CCCCn1c(NC(=O)c2ccccc2Cl)c(C#N)c2nc3ccccc3nc21,0,nt,4*,5%,1.1,9
CCOc1ccc2[nH]c(=O)c(C(c3nnnn3C3CCCCC3)N3CCN(C)CC3)cc2c1 (centres undefined),18,nt,4.4*,12%,1,6
CCc1ccccc1OCCCCN1CCCC1,3,i,1,8%,1,71*
CCCc1nc(SCC(=O)N2CCC(Cc3ccccc3)CC2)c2c(=O)n(C)c(=O)n(C)c2n1,5,i,1.1,3%,1.1,5
CCOc1ccc(C(=O)NCCCN(CC)CC)cc1,0,i,1.1,3%,1,8
CCc1nnc(NC(=O)CSc2nnc(-c3ccccc3NC(=O)c3ccccc3)o2)s1,8,i,2.1*,5%,1.1,8
CCOC(=O)c1c(C)n(C)c2ccc(O)c(CN3CCN(C)CC3)c12,5,i,1.1,4%,1,6
CC(=O)c1cccc(NC(=O)c2cc(C(C)C)on2)c1,0,i,1.1,1%,1.1,4
FC(F)(F)c1cccc(N2CCN(Cc3ccoc3)CC2)c1,12,i,1.1,21%,1.1,50*
Cc1cccn2c(=O)c3cc(C(=O)NCCCn4ccnc4)n(C)c3nc12,13,nt,5*,13%,1.1,12
Clc1ccc2oc(-c3ccccc3)nc2c1,0,i,1.1,2%,1,5
CCOC(=O)Cn1c(=O)c2c(nc(Br)n2Cc2ccc(Cl)cc2)n(C)c1=O,13,i,1.1,4%,1,0
SMILES,PMK inhibit,DPM-DC inhibit,Fluor 339 460,NADH coupling,A340 absorber,Spn MK inh
COCC(C)NCc1ccc(C)cc1C (centres undefined),1,i,1.1,20%,1.1,52*
COc1ccc(N2C(=O)c3ccccc3NC23CCCCC3)cc1,6,nt,2.2*,4%,1.1,2
Cc1ccc(-c2nc3cc(N)ccc3o2)cc1,5,nt,2,3%,1.1,10
CN1CCc2c(sc3c2c(=O)n(-c2ccccc2)c2nnc(SCc4ccc(F)cc4)n32)C1,+,i,1.4,5%,1,3
COc1ccccc1N1CCN(C(=O)CSc2nnc(NC(=O)c3ccco3)s2)CC1,12,+,0.73,15%,1,0
CCn1c2ccccc2c2cc(CN3CCN(C(=O)c4ccco4)CC3)ccc21,30*,i,1.1,28%,1,54*
Cc1cccc(-c2c3c(=O)n(C)c(=O)n(C)c3cn2-c2ccc(O)cc2)c1,4,i,2.1*,7%,1,10
CC(=O)Nc1ccccc1C(=O)N1CC(C)OC(C)C1 (centres undefined),16,i,1.1,9%,1,11
CCOC(=O)c1cnn2c(N)c(C#N)nnc12,1,i,1.1,1%,1,2
CN(Cc1cccs1)S(=O)(=O)c1cccs1,14,i,1.1,7%,0.97,8
COC(=O)c1sc2cnccc2c1N,12,nt,5.1*,7%,1,1
Cn1cnnc1SCC(=O)n1c2ccccc2c2ccccc21,42*,i,1.1,36%,1,67*
Cc1nc(NCc2ccco2)c2c3c(sc2n1)CCC3,1,i,1.1,2%,1,4
N#Cc1nc(-c2ccc(Cl)cc2)oc1NCc1ccco1,3,nt,2.1*,4%,1.1,4
CS(=O)(=O)N1CCCC(C(=O)NCc2ccccn2)C1 (centres undefined),29*,i,1,10%,1,0
O=C(O)c1cc(-c2ccccc2)nc2ccccc12,1,i,1,2%,1,4
O=C(NCc1ccco1)C1(S(=O)(=O)c2ccc(Cl)cc2)CC1,7,i,1.1,2%,1,2
O=C(CCS(=O)(=O)Cc1ccccc1)NCC1CCCO1 (centres undefined),9,i,1.1,5%,1,6
CCOC(=O)c1cnc2c(-c3ccccc3)c(C)nn2c1N,18,i,1.8,15%,1.1,4
CCN(CC)c1ccc2c(C)c(CN3CCOCC3)c(=O)oc2c1,9,nt,4.3*,9%,1.1,9

# Screening data as filed in PubChem BioAssay.
